Experimental data: PubChem BioAssay (EPA / NIEHS)
Values joined by “and” are separate entries in the source; they are usually repeats but may differ in a detail not shown here. Identical values can stand only once. Results filed as inconclusive are left out. A structure can be active in one record and inactive in another. Active and inactive are the calls of the source. How the source made its calls: active means hit-call score of the fitted dose curve at least 0.9, where 1 is the maximum; inconclusive means response in the unintended direction; inactive means score below 0.9.

Tests used:
[1] = TOX21_p53_BLA_p2_viability: Viability Assessment in the Tox21 HCT-116 p53 Agonism Beta-lactamase Assay, Phase 2 (AID 2283591);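 further: actives lower the ATP signal meaning cytotoxicity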
In short: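 Cytotoxicity readout: CellTiter-Glo ATP luminescence, 30 min at room temperature, after the beta-lactamase read. Cells were HCT116 exposed 16 h at 37C to compounds pin-transferred at 217-fold dilution from DMSO stocks.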

[2] = molecular target: Cellular tumor antigen p53 (Homo sapiens) (UniProt P04637); experiment: TOX21_p53_BLA_p2_ratio: Tox21 HCT-116 p53 Agonism Beta-lactamase Assay, Ratio, Phase 2 (AID 2283592)
In short: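 First, HCT116 reporter cells settle for 5 h at 37C. Next, DMSO compound solutions are pinned in (217-fold dilution) and left 16 h. Finally, CCF4-AM substrate is loaded 2 h at room temperature and the 460/530 nm ratio read.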

[3] = TOX21_p53_BLA_p3_viability: Viability Assessment in the Tox21 HCT-116 p53 Agonism Beta-lactamase Assay, Phase 3 (AID 2283593);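 further: cells exposed to compound for 16 h before reading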
In short: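 Cellular ATP was quantified by CellTiter-Glo luminescence, read after 30 min at room temperature. Beforehand, HCT116 cells (4000/well) received compound 5 h post-seeding, 217-fold diluted from DMSO, then incubated 16 h at 37C.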

[4] = molecular target: Cellular tumor antigen p53 (Homo sapiens) (UniProt P04637); experiment: TOX21_p53_BLA_p3_ratio: Tox21 HCT-116 p53 Agonism Beta-lactamase Assay, Ratio, Phase 3 (AID 2283596)
In short: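 Cells were seeded at 4000/well, rested 5 h at 37C, then dosed with DMSO compound solutions (217-fold dilution) for 16 h. CCF4-AM substrate was loaded for 2 h at room temperature, and the 460/530 nm emission ratio was fitted for gain of signal versus DMSO.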

[5] = TOX21_p53_BLA_p4_viability: Viability Assessment in the Tox21 HCT-116 p53 Agonism Beta-lactamase Assay, Phase 4 (AID 2283597);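 further: hits lower the luminescence signal meaning cytotoxicity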
In short: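 4000 HCT116 cells per well; 5 h attachment; compounds from DMSO, 217-fold dilution; 16 h at 37C. Then CCF4-AM, 2 h RT, followed by CellTiter-Glo, 30 min RT, luminescence. Decrease = cytotoxicity.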

[6] = molecular target: Cellular tumor antigen p53 (Homo sapiens) (UniProt P04637); experiment: TOX21_p53_BLA_p5_ratio: Tox21 HCT-116 p53 Agonism Beta-lactamase Assay, Ratio, Phase 5 (AID 2283599)
In short: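 Beta-lactamase reporter ratio (blue 460 nm over green 530 nm, 405 nm excitation) after 2 h CCF4-AM loading, in HCT-116 cells exposed 16 h at 37 C to compounds pinned at 217-fold dilution. Increases relative to DMSO baseline scored.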

[7] = TOX21_p53_BLA_p5_viability: Viability Assessment in the Tox21 HCT-116 p53 Agonism Beta-lactamase Assay, Phase 5 (AID 2283600)
In short: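 Decreased CellTiter-Glo luminescence denotes lost viability. Exposure: 16 h at 37C, 5% CO2, with compounds from DMSO stocks diluted 217-fold in wells of 4000 cells.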

[8] = molecular target: Cellular tumor antigen p53 (Homo sapiens) (UniProt P04637); experiment: TOX21_p53_BLA_p4_ratio: Tox21 HCT-116 p53 Agonism Beta-lactamase Assay, Ratio, Phase 4 (AID 2283601)
In short: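 Signal is the blue/green (460nm/530nm) ratio of cleaved versus uncleaved CCF4-AM substrate, read after 2 h substrate loading. Cells were HCT116 carrying the p53-responsive beta-lactamase reporter, dosed 16 h at 37C, 5% CO2; CellTiter-Glo measured in parallel.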

[9] = Tanguay_ZF_120hpf_YSE_legacy: (Legacy) Oregon State University Tanguay Lab 120 Hour Post-fertilization zebrafish Assay for Yolk Sac Edema (AID 2283634)
In short: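 Dechorionated Tropical 5D wild-type zebrafish embryos were exposed statically, one per well, from 6 to 120 hpf at 28C in 0.64% DMSO. Yolk sac edema was scored present/absent by brightfield at 120 hpf, and dead embryos were excluded.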

[10] = Tanguay_ZF_120hpf_AXIS_legacy: (Legacy) Oregon State University Tanguay Lab 120 Hour Post-fertilization zebrafish Assay for Body Axis Malformation (AID 2283635)
In short: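 Dechorionated wild-type Tropical 5D zebrafish embryos, one per well, statically exposed from 6 hpf to 120 hpf at 28C in 0.64% DMSO final. Body axis malformation scored present/absent by brightfield microscopy at 120 hpf; dead embryos excluded.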

[11] = Tanguay_ZF_120hpf_SNOU_legacy: (Legacy) Oregon State University Tanguay Lab 120 Hour Post-fertilization zebrafish Assay for Snout Malformation (AID 2283637)
In short: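 Binary snout-malformation call at 120 hpf in wild-type 5D embryos, chorion removed by pronase, under static exposure from 6 hpf at 28C (0.64% DMSO). Embryos dying by 24 or 120 hpf excluded.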

[12] = Tanguay_ZF_120hpf_JAW_legacy: (Legacy) Oregon State University Tanguay Lab 120 Hour Post-fertilization zebrafish Assay for Jaw Malformation (AID 2283638)
In short: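 Dechorionated Tropical 5D wild-type zebrafish embryos, one per well, exposed statically from 6 hpf to 120 hpf at 28C in 0.64% DMSO. Jaw malformation was scored by brightfield microscopy as present or absent. It was not scored in dead embryos.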

[13] = Tanguay_ZF_120hpf_OTIC_legacy: (Legacy) Oregon State University Tanguay Lab 120 Hour Post-fertilization zebrafish Assay for Otic Vesicle Malformation (AID 2283639)
In short: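 Binary scoring of otic vesicle defects at 120 hpf in zebrafish (Tropical 5D) held under static exposure at 28C, sealed and shaded, with final DMSO 0.64%. Embryos dying by 24 or 120 hpf excluded; fitted positively against DMSO.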

[14] = Tanguay_ZF_120hpf_PE_legacy: (Legacy) Oregon State University Tanguay Lab 120 Hour Post-fertilization zebrafish Assay for Pericardial Edema (AID 2283640)
In short: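 Tropical 5D wild-type zebrafish embryos were statically exposed until 120 hpf at 28C, with 0.64% DMSO final. Pericardial edema was scored by brightfield as present or absent; endpoints were not scored in dead embryos.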

[15] = Tanguay_ZF_120hpf_SOMI_legacy: (Legacy) Oregon State University Tanguay Lab 120 Hour Post-fertilization zebrafish Assay for Somite Malformation (AID 2283647)
In short: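 Dechorionated Tropical 5D wild-type zebrafish embryos, one per well from 6 hpf, statically exposed at 28C to 120 hpf in 0.64% DMSO; somite malformation scored present/absent by brightfield; trimethyltin 5 uM positive control; dead embryos not scored.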

[16] = Tanguay_ZF_120hpf_MORT_legacy: (Legacy) Oregon State University Tanguay Lab 120 Hour Post-fertilization zebrafish Assay for Mortality (AID 2283633);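 on AC50: fitted as increase in binary mortality versus DMSO negative control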
In short: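 Dechorionated Tropical 5D wild-type zebrafish embryos, one per well from 6 hpf, static exposure in 0.64% DMSO at 28C until 120 hpf. Mortality scored as binary by brightfield microscopy at 24 and 120 hpf.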

[17] = Tanguay_ZF_120hpf_EYE_legacy: (Legacy) Oregon State University Tanguay Lab 120 Hour Post-fertilization zebrafish Assay for Eye Malformation (AID 2283636);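 further: binary presence or absence of eye malformation scored by brightfield in 120 hpf larvae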
In short: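 Binary brightfield scoring of eye defects at 120 hpf after static exposure from 6 hpf of single pronase-dechorionated wild-type embryos (28C, 0.64% DMSO). Non-mortality endpoints omitted where embryos died; fit vs DMSO.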

[18] = Tanguay_ZF_120hpf_BRAI_legacy: (Legacy) Oregon State University Tanguay Lab 120 Hour Post-fertilization zebrafish Assay for Brain Malformation (AID 2283641)
In short: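 Tropical 5D wild-type zebrafish embryos exposed statically until 120 hpf at 28C, 0.64% DMSO final, sealed and dark. Brain malformation scored present/absent by brightfield at 120 hpf; dead embryos excluded. Trimethyltin chloride 5uM positive control.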

Measured: AC50

Sequence of Cellular tumor antigen p53 (Homo sapiens) (P04637 whole entry, looked up): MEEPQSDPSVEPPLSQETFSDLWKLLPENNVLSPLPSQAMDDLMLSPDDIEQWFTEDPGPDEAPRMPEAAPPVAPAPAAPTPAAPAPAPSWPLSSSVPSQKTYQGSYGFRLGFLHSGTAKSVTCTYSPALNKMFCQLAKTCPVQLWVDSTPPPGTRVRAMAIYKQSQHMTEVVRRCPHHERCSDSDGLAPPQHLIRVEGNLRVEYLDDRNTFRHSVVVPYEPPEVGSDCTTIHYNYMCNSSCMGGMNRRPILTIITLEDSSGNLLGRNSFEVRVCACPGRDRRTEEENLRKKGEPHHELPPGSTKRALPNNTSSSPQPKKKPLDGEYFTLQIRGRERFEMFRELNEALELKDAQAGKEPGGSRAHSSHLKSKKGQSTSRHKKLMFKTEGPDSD

CN(C)c1ccc(N=NS(=O)(=O)O)cc1
inactive: [1] | [2] | [3] | [4] | [5] | [6] | [7] | [8] | [9] | [10] | [11] | [12] | [13] | [14] | [15]

CC[C@H](C)C(=O)O[C@H]1C[C@@H](C)C=C2C=C[C@H](C)[C@H](CC[C@@H]3C[C@@H](O)CC(=O)O3)[C@H]21
inactive: [1] | [3] | [4] | [5] | [6] | [8] | [9] | [10] | [17] | [11] | [12] | [13] | [14]
active: [1] 44.6 µM | [3] 82.5 µM and 35.6 µM | [5] 79.2 µM and 27.4 µM | [6] 97.1 µM and 37.7 µM | [8] 97.1 µM | [16] 1.33 µM

O=C1CCCCCN1
inactive: [1] | [2] | [3] | [4] | [5] | [6] | [7] | [8] | [16] | [9] | [12] | [13] | [14] | [18] | [15]

CCOC(=O)COc1ccc2c(c1)CC(NCC(O)c1cccc(Cl)c1)CC2 (stereo not drawn)
active: [1] 67.3 µM | [2] 70.3 µM | [5] 80 µM | [8] 71.7 µM
inactive: [3] | [6] | [7] | [9] | [10] | [17] | [11] | [12] | [13] | [14] | [18]

C[C@](N)(Cc1ccc(O)c(O)c1)C(=O)O
inactive: [1] | [3] | [5] | [6] | [8] | [16] | [9] | [10] | [17] | [11] | [12] | [13] | [14] | [18]
